# Results from PubChem BioAssay (NCI).
# This is part of a sample that, as a whole, favours compounds with a hit. Of some 83,000 tested, about 20% had one in any assay.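 Single-concentration screen, 48 h exposure, 96-well plates. Endpoint: percent growth. Below 10 = active.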 A number with no mark means an inactive call. Active and inactive are the calls of the source.
# Legend:
# Assay in all cases: NCI-60 one-dose screen, 48 h (100 = growth as untreated, 0 = no growth, -100 = all killed)
# DU-145 prostate = conditions: 10 µM unless noted
# K-562 leukemia = conditions: 10 µM unless noted
# MALME-3M melanoma = conditions: 10 µM unless noted
# MDA-MB-231 breast = conditions: 10 µM unless noted
# RXF 393 renal = conditions: 10 µM unless noted
# SF-268 CNS = conditions: 10 µM unless noted
# SF-295 CNS = conditions: 10 µM unless noted
# SF-539 CNS = conditions: 10 µM unless noted
# UACC-257 melanoma = conditions: 10 µM unless noted
# M14 melanoma = conditions: 10 µM unless noted
# HCT-15 colon = conditions: 10 µM unless noted
# HT29 colon = conditions: 10 µM unless noted
# U251 CNS = conditions: 10 µM unless noted
# PC-3 prostate = conditions: 10 µM unless noted
# SK-MEL-5 melanoma = conditions: 10 µM unless noted
# UACC-62 melanoma = conditions: 10 µM unless noted
# LOX IMVI melanoma = conditions: 10 µM
# SK-MEL-28 melanoma = conditions: 10 µM unless noted
# SNB-19 CNS = conditions: 10 µM unless noted
SMILES,growth (DU-145 prostate),growth (K-562 leukemia),growth (MALME-3M melanoma),growth (MDA-MB-231 breast),growth (RXF 393 renal),growth (SF-268 CNS),growth (SF-295 CNS),growth (SF-539 CNS),growth (UACC-257 melanoma),growth (M14 melanoma),growth (HCT-15 colon),growth (HT29 colon),growth (U251 CNS),growth (PC-3 prostate),growth (SK-MEL-5 melanoma),growth (UACC-62 melanoma),growth (LOX IMVI melanoma),growth (SK-MEL-28 melanoma),growth (SNB-19 CNS)
Cc1ccc(Cc2cnc(NC(=O)c3ccc(/C=C4\SC(=S)N(C)C4=O)cc3)s2)cc1,26.1%,23.3%,25.2%,41.4%,29.4%,38.6%,8.52% (active),12.7%,30.4%,20.5%,18.7%,23.8%,62.3%,37.3%,19.4%,25.1%,34.3%,42.1%,
Cn1cc(NC(=O)c2cc(NC(=O)c3ccc(/C=C/c4ccccc4)cc3)cn2C)cc1C(=O)NCCCN1CCOCC1,44.4%,-41.3% (active),-83.3% (active),-19.9% (active),-3.75% (active),58.6%,-80.5% (active),-98.2% (active),77.9%,-84% (active),7.6% (active),-88.5% (active),-69.2% (active),38.1%,-70% (active),-89% (active),,32.5%,70.4%
COc1ccc(-c2ccc(SCC(=O)NCCc3ccc(S(N)(=O)=O)cc3)nn2)cc1,96.1%,54.1%,89.3%,92.6%,80.2%,103%,84.9%,88.7%,55.3%,99.7%,110%,96.5%,91.1%,81.8%,52.9%,75.8%,,89.1%,77.4%
Brc1ccc(N/N=C/c2c[nH]c3ccc(Br)cc23)nc1,15.6%,-33.1% (active),-57.4% (active),-63.5% (active),-22.9% (active),10.5%,-78.3% (active),-41.5% (active),7.1% (active),-71.3% (active),-61.8% (active),-80.1% (active),-63.5% (active),-29.6% (active),-87% (active),-57% (active),-100% (active),-50.7% (active),4.49% (active)
CC(=O)c1cccc(NC(=O)CCC(=O)NS(=O)(=O)c2ccc(C)cc2)c1,122%,101%,103%,107%,132%,134%,104%,105%,103%,102%,107%,106%,104%,105%,109%,102%,104%,108%,
COc1ccc2c(c1)c(-c1cc3nc(-c4cn(C)c5ncc(Br)cc45)cc(N)n3n1)cn2C,26%,-33.5% (active),-88.4% (active),-73% (active),-72.9% (active),12.4%,-67.2% (active),-87.6% (active),-74.3% (active),-74.4% (active),-48% (active),-88.5% (active),-57.3% (active),-19.5% (active),-88.1% (active),,-100% (active),-92.8% (active),-16.9% (active)
COc1ccc(-c2nc3cc(C)ccc3n2CC(=O)N=Nc2c(O)[nH]c3ccc(OC)cc23)cc1,8.56% (active),-28.5% (active),-94.6% (active),-76.3% (active),-82.9% (active),-8.44% (active),-72.9% (active),-99% (active),-78% (active),-83.2% (active),-86.5% (active),-20% (active),-80.2% (active),-52.4% (active),-95.9% (active),-86.5% (active),-98% (active),-97.8% (active),
NS(=O)(=O)c1ccc(N=Nc2c(O)n(CC(=O)Nc3ccccc3Cl)c3ccccc23)cc1,28.8%,16.2%,16%,15.4%,24.4%,77.4%,15.1%,-10% (active),53.2%,23.8%,25.1%,7.23% (active),6.28% (active),26.1%,-1.56% (active),19.7%,,21.2%,36.9%
CC(C)CSc1nc(NCCc2c[nH]c3ccccc23)c(C#N)c(-c2ccccc2)n1,66.8%,20.5%,91.8%,38.3%,32.5%,67.4%,68.7%,62.5%,97.4%,74.5%,22.6%,4.54% (active),33.5%,17.8%,27.3%,77.3%,33.3%,87.3%,
C=C1CCC2C3(C)COC(c4cccs4)OC3CCC2(C)C1CC(Sc1ccccc1)C1=CCOC1=O (stereo unspecified),94.4%,40.7%,103%,89.3%,107%,96.6%,92.5%,95%,95.6%,83.3%,44.3%,69.4%,69.1%,53.5%,89.2%,,-77.9% (active),99.4%,95.4%
O=C(Cn1c(/C=C/c2ccccc2)nc2ccccc2c1=O)Nc1ccc(Cl)cc1,71.3%,85.2%,59.1%,4.32% (active),-8.9% (active),75.2%,59.1%,58.7%,83.6%,81.7%,78%,75.5%,20.1%,72.6%,103%,,,108%,52.8%
CN(C)CCCNC(=O)c1cc(NC(=O)c2cc(NC(=O)c3ccc(/C=C/c4ccccc4)cc3)cn2C)cn1C,57.1%,-41% (active),35%,65.6%,25%,48.9%,35.2%,32.7%,54.2%,48.1%,44.3%,2.73% (active),-14.9% (active),46.6%,40.3%,10.1%,-86.1% (active),60.2%,78%
COc1ccc(NC(=O)[C@H](C)N)cc1C(=O)Nc1cccc(C2CC(=O)c3c(cc(OC)c(OC)c3OC)O2)c1 (stereo partly specified),86.6%,75.8%,105%,87.3%,92.8%,81.5%,119%,89.3%,107%,110%,83.9%,109%,93.1%,72.4%,76.9%,84.4%,89.2%,101%,91.5%
Cc1ccccc1[C@H]1C(C(=O)c2ccc(Cl)cc2)C2(N[C@@H]1c1ccccc1)C(=O)Nc1ccccc12 (stereo partly specified),-34.4% (active),-21% (active),-64.7% (active),-60.4% (active),-66% (active),-12.5% (active),-19% (active),-69.5% (active),-16.4% (active),-77.9% (active),-14% (active),-88.7% (active),-58.1% (active),-22.6% (active),-72.2% (active),-83.5% (active),,-34.3% (active),16.2%
CCOC(=O)C1=C(N)N(c2ccccc2)C2=C(C(=O)CC(C)(C)C2)C1c1ccccc1Cl (stereo unspecified),88.2%,41.5%,89.3%,84.8%,78.2%,80%,75%,100%,72.5%,50.8%,49.1%,55%,79.3%,29.6%,60.5%,,85.4%,81.4%,70.5%
CC(C)(C)OC(=O)/C=C/c1cccc2c1C(=O)NC(C)(c1cc3cc(Cl)ccc3oc1=O)N2 (stereo unspecified),61.1%,17.1%,51.2%,67.1%,10.2%,51.4%,24.9%,66.7%,41.7%,49.3%,40.3%,44.3%,42.4%,12.5%,28.4%,36%,41.1%,53.7%,42.1%
